# Screening results as filed in PubChem.
# In the library only some 2.9% were active in any assay of this set; here they are far more common.
# ADAM17 inh = ADAM17 inhibitors, primary screen, biochemical, QFRET; recombinant ADAM17, EDANS/DABCYL FRET peptide cleavage; inhibition, % at 6.95 µM; 370,000 compounds, 0.83% hits;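 active = inhibition above the mean of compounds lying between control limits plus 3 SD, set per campaign, cut at about 8.5% in these data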;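 also: 0% = DMSO-only wells as the low control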
# ADAM10 inh = human ADAM10 inhibitors, primary screen, biochemical, QFRET, HTS; recombinant ADAM10, EDANS/DABCYL FRET peptide cleavage, 3 h; inhibition, % at 7 µM; 370,000 compounds, 0.62% hits; AID 720582, 2013;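 active = inhibition above a per-campaign cutoff equal to the mean of compounds falling between control-based bounds plus 3 SD, cut at about 20% in these data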;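 also: 0% = DMSO wells while the 100% control is not disclosed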
# PLC-gamma1 inh = PLC-gamma1 enzyme inhibitors, primary screen, biochemical, fluorescence, purified enzyme; 370,000 compounds, 0.84% hits; fluorogenic substrate; inhibition, % at 12.2 µM; AID 720700, 2013; in the data active = inhibition above about 9.5%
# PLCb3 inh = human PLC-beta3 inhibitors, primary screen, biochemical, fluorescence. 370,000 compounds, 0.18% hits. 1-phosphatidylinositol 4,5-bisphosphate phosphodiesterase beta-3 (Homo sapiens), Q01970. inhibition, % at 12.2 µM. Purified PLC-beta3, fluorogenic substrate; in the data active = inhibition above about 11%;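 also: 0% = median of compound wells on plate and 100% = full blocker control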
# KLK7 zymogen act = proKLK7 zymogen activators, primary screen, biochemical, fluorescence intensity. AID 652039, 2013. 370,000 compounds, 0.9% hits. purified proKLK7, EDANS-DABCYL substrate fluorescence; 100% is mature enzyme control, 0% vehicle. activation, % at 7 µM;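 active = activation above the mean of all tested compounds plus 3 SD, computed per campaign excluding outliers beyond control limits, cut at about 13% in these data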
# Target sequence (P49862 whole entry, looked up): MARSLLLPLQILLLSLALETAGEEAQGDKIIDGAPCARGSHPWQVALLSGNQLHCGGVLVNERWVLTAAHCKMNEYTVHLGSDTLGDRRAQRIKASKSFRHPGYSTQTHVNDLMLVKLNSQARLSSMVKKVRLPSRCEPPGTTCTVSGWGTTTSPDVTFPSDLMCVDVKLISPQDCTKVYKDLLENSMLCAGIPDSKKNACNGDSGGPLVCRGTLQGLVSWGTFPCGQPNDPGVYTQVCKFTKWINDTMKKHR
# ADAM10 counter = ADAM10 inhibitors, counter-screen for ADAM17 exosite inhibitor project, biochemical, FRET, human ADAM10; shares compounds with ADAM17 inh; recombinant ADAM10, EDANS/DABCYL FRET peptide cleavage, 3 h; inhibition, % at 6.95 µM; 2,900 compounds, 47% hits; AID 743256, 2014;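 active = mean inhibition over the triplicate runs exceeds the activity threshold set in the earlier primary screen, cut at about 20% in these data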;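 also: 0% = DMSO wells and 100% = marimastat wells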
# ADAM17 confirm = ADAM17 inhibitors, hit retest, confirmation, biochemical, QFRET peptide cleavage | inhibition, % at 6.95 µM | 2,900 compounds, 65% hits | shares compounds with ADAM17 inh | recombinant ADAM17, EDANS/DABCYL QFRET peptide cleavage;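 active = mean inhibition across replicates above the hit cutoff set in the primary screen, cut at about 8.5% in these data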;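 also: 0% = DMSO wells and 100% = marimastat wells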
# Starred values were filed as active, the others as inactive; · = no result given.
SMILES,ADAM17 inh,ADAM10 inh,PLC-gamma1 inh,PLCb3 inh,KLK7 zymogen act,ADAM10 counter,ADAM17 confirm
O=C(NC1CCCCN(Cc2ccc(Cl)cc2)C1=O)c1ccc(COc2ccccc2)cc1 (stereo not drawn),-4.8,-9.0,1.1,-13.4,0.1,·,·
COc1ccc(-c2csc(C(O)c3ccc(OC)cc3)n2)cc1 (stereo not drawn),-1.6,-16.4,0.5,-0.8,0.2,·,·
O=C(Nc1ccc(Cl)cc1)N1CCCN(Cc2ccc(F)cc2)C1,10.1*,7.4,5.3,10.6,-0.5,13.2,10.7*
O=C(NC1CCCC1)C1(C(=O)C2CC2)CC(c2ccccn2)=NO1 (stereo not drawn),1.1,1.7,3.3,-0.1,0.8,·,·
Cc1ccccc1Nc1nc(N)nc(COC(=O)CCNS(=O)(=O)c2ccccc2)n1,12.1*,8.6,-1.0,-11.5,-0.1,-3.1,0.1
Cc1cc(/C=C2\NC(=S)N(C)C2=O)ccc1N1CCCC1,8.9*,9.2,-35.3,-39.9,-0.2,9.9,8.1
O=C(Nc1ccc(F)cc1)c1ccc2c(c1)S(=O)(=O)N=C1CCCCCN12,0.2,-4.2,-0.1,-5.5,0.0,·,·
c1nc(NCc2ccc3c(c2)OCO3)c2cc(-c3ccoc3)ccc2n1,9.9*,-2.6,0.8,4.7,0.6,-11.7,3.5
COc1ccc(Nc2oc(COc3ccc(OC)cc3)nc2C#N)cc1,9.1*,14.0,1.1,3.7,0.4,13.0,5.6
C[C@H](CO)N1C[C@H](C)[C@@H](CN(C)S(=O)(=O)c2cccs2)Oc2ccc(NC(=O)NC3CCCCC3)cc2C1=O,-1.6,0.2,-1.3,-1.2,0.2,·,·
C=C(C)Cn1c(SCC(=O)N/N=C(\C)c2ccc(Br)cc2)nnc1-c1ccc(Br)cc1,-1.8,4.0,4.8,-5.1,-0.5,·,·
Cc1cccc(C)c1NC(=O)C(c1ccccc1OC(F)(F)F)N1CCN(C/C=C/c2ccccc2)CC1 (stereo not drawn),2.5,4.7,0.1,7.1,0.2,·,·
NNc1nnc2c3cc(F)ccc3n(CCc3ccccc3)c2n1,11.9*,10.6,3.0,-3.0,-0.5,-5.1,1.0
CN(C)S(=O)(=O)Oc1cccc(C(=O)Nc2ccc(Cl)c(Cl)c2)c1,9.2*,0.9,1.0,-1.4,0.4,34.7*,20.1*
O=C(N[C@H](C(=O)N1CCC[C@H]1C(=O)NCc1ccccc1)C1CCCCC1)c1ccc(Cl)c(Cl)c1,0.2,-3.9,6.0,7.0,0.3,·,·
CCN(CC)c1ccc(NC(=O)c2cc3c(OC)cccc3[nH]2)cc1,16.9*,18.1,-78.9,-114.6,0.8,6.5,8.2
CC(C)Nc1nc(NC(C)C)nc(N(C#N)CCOc2ccc(Cl)cc2Cl)n1,9.3*,12.6,-2.1,-6.1,0.3,19.1,12.9*
O=C(Nc1nc(-c2ccccc2)cs1)C1COc2ccccc2O1 (stereo not drawn),14.4*,12.4,8.5,5.5,0.2,43.7*,14.2*
CC(C)(C=O)Cc1cc(C(C)(C)C)c(O)c(C(C)(C)C)c1,-4.3,-8.9,-2.4,0.1,-0.1,·,·
Cc1cccc(C(=O)N(C)c2nnc(-c3ccncc3)s2)c1,-8.0,-1.1,-6.0,0.3,1.4,·,·
O=S1(=O)CC2c3ccccc3CN2CN1CCc1ccccc1 (stereo not drawn),-3.4,-0.3,-8.9,-9.3,0.4,·,·
CCCCOC(=O)C1=C(C)Nc2nnnn2C1c1ccccc1Cl (stereo not drawn),9.6*,13.6,3.6,-3.9,0.6,15.7,8.4
